Legend:
Experiment in all cases: DAPPL (digital affinity profiling via proximity ligation, sequencing); 10 mM Tris-HCl pH 7.5, 50 mM NaCl, 1 mM DTT, 4% glycerol, room temperature, 30 min; GST-TFs on glutathione beads, 16-mer random dsDNA library, 0.1% formaldehyde crosslink after washing; high values mean tight binding
Settings in all cases: protein: recombinant; tags: N-terminal GST; dsDNA, one strand shown
FLI1 = molecular target: T1, FLI1 (Homo sapiens, UniProt Q01543 1-452)
T1 sequence: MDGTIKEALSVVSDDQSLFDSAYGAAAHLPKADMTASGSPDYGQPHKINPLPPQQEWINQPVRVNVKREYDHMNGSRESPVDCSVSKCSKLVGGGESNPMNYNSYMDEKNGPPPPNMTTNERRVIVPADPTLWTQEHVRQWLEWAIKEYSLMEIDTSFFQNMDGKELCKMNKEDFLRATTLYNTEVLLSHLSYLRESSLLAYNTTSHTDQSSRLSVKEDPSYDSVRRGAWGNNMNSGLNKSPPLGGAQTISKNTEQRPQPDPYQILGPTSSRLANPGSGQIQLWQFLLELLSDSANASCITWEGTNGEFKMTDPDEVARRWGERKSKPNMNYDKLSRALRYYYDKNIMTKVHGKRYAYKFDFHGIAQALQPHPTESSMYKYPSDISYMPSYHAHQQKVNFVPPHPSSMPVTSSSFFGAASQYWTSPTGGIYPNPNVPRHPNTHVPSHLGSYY
Outline: (§1)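 Binding signal is given per hexamer as its read frequency for a factor divided by its frequency in the tag-only sample. GST-fused human transcription factors were expressed in yeast, captured on glutathione beads, barcoded with DNA and pooled with that sample, then incubated with 200 nmole of a 16-mer random double-stranded DNA library in Tris/NaCl/DTT/glycerol buffer for 30 min at room temperature. The pools were then washed, crosslinked, proximity-ligated, amplified by PCR and sequenced on an Illumina NextSeq500.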

GABPA = molecular target: T2, GABPA (Homo sapiens, UniProt Q06546 1-454)
T2 sequence: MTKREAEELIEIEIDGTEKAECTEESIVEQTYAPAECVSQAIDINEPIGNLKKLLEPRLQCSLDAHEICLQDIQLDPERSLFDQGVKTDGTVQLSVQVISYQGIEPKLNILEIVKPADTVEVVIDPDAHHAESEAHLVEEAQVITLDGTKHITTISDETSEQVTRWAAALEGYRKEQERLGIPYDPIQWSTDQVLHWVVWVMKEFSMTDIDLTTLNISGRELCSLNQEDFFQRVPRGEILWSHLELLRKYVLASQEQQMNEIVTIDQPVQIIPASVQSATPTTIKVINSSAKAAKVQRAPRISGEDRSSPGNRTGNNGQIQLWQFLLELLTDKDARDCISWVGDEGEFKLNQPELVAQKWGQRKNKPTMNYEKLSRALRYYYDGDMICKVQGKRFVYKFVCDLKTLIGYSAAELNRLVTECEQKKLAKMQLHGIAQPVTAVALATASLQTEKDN
Outline: as §1

ERG = molecular target: T3, ERG (Homo sapiens, UniProt P11308 1-479)
T3 sequence: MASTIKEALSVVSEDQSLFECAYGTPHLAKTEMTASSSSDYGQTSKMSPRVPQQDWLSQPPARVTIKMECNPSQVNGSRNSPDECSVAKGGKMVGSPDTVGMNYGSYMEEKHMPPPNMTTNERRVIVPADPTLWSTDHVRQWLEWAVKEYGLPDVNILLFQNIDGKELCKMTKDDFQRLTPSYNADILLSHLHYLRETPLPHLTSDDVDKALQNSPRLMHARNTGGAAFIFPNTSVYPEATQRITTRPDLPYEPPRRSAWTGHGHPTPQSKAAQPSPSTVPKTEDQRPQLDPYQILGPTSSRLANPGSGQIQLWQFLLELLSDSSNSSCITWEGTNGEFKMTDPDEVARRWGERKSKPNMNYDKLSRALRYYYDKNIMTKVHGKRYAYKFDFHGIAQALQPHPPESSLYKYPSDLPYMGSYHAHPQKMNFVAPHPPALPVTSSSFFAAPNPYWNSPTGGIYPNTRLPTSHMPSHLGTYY
Outline: as §1

ELF1 = ELF1 (Homo sapiens, UniProt P32519 1-619)
Chain of ELF1 (P32519 whole entry): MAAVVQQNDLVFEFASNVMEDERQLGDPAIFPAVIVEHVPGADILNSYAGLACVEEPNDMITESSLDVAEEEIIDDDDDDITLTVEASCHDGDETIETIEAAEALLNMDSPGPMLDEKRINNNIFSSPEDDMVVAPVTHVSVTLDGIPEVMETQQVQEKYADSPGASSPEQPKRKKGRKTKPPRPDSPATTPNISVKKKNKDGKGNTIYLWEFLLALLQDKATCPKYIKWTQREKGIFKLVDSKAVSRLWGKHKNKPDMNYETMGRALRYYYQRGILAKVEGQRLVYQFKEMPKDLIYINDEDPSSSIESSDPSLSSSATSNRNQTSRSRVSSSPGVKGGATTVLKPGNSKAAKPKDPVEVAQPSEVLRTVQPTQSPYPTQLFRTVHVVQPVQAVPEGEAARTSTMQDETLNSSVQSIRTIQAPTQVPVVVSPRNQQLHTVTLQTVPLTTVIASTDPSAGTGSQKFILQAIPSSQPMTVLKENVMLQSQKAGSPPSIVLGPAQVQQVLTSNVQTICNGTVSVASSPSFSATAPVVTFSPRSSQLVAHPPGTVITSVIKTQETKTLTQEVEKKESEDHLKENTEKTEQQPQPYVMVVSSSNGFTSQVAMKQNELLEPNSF
Outline: as §1

EHF = molecular target: T4, EHF (Homo sapiens, UniProt Q9NZC4 1-300)
T4 sequence: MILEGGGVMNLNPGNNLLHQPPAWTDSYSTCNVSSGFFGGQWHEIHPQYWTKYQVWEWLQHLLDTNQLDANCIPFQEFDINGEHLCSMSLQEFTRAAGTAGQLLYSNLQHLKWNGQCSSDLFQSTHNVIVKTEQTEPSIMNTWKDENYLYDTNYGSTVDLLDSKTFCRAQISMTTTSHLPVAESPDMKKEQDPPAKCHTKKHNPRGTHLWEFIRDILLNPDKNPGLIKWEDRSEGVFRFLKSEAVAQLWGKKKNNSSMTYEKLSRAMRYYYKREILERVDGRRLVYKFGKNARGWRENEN
Outline: as §1

SPI1 = SPI1 (Homo sapiens, UniProt P17947 1-270)
Outline: as §1

SPIB = SPIB (Homo sapiens, UniProt Q01892 1-262)
Chain of SPIB (Q01892 whole entry): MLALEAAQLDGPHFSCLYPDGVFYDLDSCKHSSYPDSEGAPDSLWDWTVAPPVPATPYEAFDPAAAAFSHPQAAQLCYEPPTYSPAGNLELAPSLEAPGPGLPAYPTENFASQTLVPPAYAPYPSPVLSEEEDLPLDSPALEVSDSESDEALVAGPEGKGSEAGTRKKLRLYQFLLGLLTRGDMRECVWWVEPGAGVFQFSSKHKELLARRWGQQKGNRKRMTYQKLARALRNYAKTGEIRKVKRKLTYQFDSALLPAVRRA
Outline: as §1

FEV = molecular target: T5, FEV (Homo sapiens, UniProt Q99581 1-238)
T5 sequence: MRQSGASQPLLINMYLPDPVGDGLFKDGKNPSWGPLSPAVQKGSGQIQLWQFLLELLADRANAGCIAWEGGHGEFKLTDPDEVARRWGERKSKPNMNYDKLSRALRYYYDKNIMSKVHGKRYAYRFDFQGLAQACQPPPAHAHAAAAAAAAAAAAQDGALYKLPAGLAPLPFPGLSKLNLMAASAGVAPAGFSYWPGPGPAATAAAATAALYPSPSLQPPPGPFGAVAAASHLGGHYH
Outline: as §1

ETV5 = ETV5 (Homo sapiens, UniProt P41161 1-510)
Chain of ETV5 (P41161 whole entry): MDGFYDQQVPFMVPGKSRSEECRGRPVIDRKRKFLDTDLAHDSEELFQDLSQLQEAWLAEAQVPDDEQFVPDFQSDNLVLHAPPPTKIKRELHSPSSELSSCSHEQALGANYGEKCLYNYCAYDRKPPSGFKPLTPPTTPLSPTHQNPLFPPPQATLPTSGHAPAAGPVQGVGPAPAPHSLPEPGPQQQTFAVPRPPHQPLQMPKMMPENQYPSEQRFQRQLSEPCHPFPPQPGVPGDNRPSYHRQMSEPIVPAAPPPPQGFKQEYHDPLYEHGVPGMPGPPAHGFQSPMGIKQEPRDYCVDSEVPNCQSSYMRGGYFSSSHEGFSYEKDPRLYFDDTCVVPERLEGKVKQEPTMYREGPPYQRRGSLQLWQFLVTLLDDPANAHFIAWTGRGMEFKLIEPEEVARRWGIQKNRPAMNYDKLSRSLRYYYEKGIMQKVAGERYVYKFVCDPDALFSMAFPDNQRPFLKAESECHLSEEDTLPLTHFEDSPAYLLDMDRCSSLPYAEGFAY
Outline: as §1

SPIC = molecular target: T6, SPIC (Homo sapiens, UniProt Q8N5J4 1-248)
T6 sequence: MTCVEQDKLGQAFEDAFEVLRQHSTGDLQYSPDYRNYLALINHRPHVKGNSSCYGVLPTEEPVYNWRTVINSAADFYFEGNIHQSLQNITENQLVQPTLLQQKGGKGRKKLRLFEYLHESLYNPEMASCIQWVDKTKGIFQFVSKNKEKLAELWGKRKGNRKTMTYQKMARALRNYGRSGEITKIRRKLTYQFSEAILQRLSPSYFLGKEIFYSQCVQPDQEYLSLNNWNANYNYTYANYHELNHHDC
Outline: as §1

ELF4 = ELF4 (Homo sapiens, UniProt Q99607 1-663)
Chain of ELF4 (Q99607 whole entry): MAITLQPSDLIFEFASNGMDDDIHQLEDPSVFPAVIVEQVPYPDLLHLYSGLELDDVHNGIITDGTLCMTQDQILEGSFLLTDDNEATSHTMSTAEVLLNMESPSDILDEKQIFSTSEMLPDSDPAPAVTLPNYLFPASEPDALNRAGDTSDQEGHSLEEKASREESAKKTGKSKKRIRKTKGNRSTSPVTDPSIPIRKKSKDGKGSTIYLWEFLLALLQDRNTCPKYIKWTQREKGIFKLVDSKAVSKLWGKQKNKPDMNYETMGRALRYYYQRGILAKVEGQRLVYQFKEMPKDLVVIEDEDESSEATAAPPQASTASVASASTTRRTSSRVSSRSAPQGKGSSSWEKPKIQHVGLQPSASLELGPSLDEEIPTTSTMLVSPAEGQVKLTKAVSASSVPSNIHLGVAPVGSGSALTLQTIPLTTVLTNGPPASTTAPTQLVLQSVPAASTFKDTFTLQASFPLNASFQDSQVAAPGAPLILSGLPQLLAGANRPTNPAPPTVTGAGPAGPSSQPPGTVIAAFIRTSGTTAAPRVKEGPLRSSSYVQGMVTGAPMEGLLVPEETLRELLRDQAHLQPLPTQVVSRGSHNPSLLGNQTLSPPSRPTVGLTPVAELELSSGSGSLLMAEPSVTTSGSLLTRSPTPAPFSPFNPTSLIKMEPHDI
Outline: as §1

ETV1 = ETV1 (Homo sapiens, UniProt P50549 1-477)
Chain of ETV1 (P50549 whole entry): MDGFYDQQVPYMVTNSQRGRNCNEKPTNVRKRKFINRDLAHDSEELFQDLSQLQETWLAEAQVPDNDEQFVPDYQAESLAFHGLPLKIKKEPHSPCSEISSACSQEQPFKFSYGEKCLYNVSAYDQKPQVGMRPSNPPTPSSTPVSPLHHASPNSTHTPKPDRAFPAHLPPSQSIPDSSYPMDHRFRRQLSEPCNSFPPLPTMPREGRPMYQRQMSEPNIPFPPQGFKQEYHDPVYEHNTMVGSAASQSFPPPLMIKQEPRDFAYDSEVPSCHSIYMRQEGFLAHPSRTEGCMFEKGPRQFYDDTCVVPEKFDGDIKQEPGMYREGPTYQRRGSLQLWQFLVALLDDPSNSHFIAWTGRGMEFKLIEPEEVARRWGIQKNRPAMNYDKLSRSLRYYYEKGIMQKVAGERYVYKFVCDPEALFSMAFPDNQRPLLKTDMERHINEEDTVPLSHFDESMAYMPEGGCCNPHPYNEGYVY
Outline: as §1

ERF = molecular target: T7, ERF (Homo sapiens, UniProt P50548 1-548)
T7 sequence: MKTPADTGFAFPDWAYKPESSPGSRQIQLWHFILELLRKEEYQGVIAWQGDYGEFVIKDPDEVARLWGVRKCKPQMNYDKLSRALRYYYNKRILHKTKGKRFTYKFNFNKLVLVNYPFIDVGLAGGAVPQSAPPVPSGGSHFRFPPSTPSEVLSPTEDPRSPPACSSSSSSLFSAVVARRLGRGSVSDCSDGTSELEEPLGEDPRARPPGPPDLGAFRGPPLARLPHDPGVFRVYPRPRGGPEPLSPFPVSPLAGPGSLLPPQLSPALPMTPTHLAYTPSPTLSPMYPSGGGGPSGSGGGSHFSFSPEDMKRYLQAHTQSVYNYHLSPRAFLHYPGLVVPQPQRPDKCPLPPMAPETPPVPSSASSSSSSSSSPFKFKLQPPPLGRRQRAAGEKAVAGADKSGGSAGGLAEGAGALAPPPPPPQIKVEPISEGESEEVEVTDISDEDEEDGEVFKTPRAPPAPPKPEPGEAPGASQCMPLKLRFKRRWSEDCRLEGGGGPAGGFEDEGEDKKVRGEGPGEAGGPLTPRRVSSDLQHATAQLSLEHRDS
Outline: as §1

ETV3L = molecular target: T8, ETV3L (Homo sapiens, UniProt Q6ZN32 1-361)
T8 sequence: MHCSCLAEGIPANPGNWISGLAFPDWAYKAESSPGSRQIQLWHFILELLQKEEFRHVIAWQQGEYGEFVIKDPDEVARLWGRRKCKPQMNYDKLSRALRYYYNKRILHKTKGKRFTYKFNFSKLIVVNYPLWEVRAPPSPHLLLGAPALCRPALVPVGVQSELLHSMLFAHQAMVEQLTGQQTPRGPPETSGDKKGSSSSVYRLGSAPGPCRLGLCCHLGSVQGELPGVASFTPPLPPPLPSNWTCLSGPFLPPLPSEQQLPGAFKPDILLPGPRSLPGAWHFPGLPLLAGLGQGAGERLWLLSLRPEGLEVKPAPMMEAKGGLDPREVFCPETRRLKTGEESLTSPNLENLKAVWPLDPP
Outline: as §1

ETS2 = molecular target: T9, ETS2 (Homo sapiens, UniProt P15036 1-469)
T9 sequence: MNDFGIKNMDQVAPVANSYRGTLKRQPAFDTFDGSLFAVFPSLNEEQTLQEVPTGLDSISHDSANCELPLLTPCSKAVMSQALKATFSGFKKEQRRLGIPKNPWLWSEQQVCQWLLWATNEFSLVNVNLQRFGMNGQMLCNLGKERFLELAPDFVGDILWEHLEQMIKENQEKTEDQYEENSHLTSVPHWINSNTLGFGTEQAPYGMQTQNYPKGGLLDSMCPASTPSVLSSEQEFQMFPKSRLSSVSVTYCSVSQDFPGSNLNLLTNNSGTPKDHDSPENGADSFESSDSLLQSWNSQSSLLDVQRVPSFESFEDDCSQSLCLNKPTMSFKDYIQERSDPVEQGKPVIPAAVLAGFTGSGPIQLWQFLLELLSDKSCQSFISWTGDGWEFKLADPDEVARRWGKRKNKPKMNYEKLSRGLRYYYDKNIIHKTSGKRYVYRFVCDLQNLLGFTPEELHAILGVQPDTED
Outline: as §1

ETV3 = molecular target: T10, ETV3 (Homo sapiens, UniProt P41162-2 1-143)
T10 sequence: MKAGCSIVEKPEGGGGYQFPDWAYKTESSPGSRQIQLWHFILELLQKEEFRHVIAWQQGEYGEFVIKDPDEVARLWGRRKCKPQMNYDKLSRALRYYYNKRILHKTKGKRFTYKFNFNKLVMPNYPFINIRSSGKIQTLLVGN
Outline: as §1

ETV6 = ETV6 (Homo sapiens, UniProt P41212 1-452)
Chain of ETV6 (P41212 whole entry): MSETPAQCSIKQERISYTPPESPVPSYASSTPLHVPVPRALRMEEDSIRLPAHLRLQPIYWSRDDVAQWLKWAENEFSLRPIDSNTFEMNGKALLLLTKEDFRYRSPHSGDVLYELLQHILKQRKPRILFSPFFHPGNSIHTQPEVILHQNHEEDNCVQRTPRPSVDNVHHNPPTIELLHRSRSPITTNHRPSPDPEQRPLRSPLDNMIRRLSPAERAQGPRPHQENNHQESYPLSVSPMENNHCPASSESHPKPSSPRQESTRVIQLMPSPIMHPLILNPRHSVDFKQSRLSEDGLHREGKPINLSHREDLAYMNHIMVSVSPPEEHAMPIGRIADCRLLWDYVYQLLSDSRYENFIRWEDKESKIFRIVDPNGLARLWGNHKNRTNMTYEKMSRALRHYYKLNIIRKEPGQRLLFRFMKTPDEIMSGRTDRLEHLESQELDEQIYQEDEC
Outline: as §1

## CGCGAC
FLI1
  binding signal: 1.08 fold enrichment (6-mer frequency, TF over GST control)
GABPA
  binding signal: 1.09 fold enrichment (6-mer frequency, TF over GST control)
ERG
  binding signal: 1.04 fold enrichment (6-mer frequency, TF over GST control)
ELF1
  binding signal: 1.12 fold enrichment (6-mer frequency, TF over GST control)
EHF
  binding signal: 1.12 fold enrichment (6-mer frequency, TF over GST control)
SPI1
  binding signal: 1.08 fold enrichment (6-mer frequency, TF over GST control)
SPIB
  binding signal: 1.11 fold enrichment (6-mer frequency, TF over GST control)
FEV
  binding signal: 1.01 fold enrichment (6-mer frequency, TF over GST control)
ETV5
  binding signal: 1.08 fold enrichment (6-mer frequency, TF over GST control)
SPIC
  binding signal: 1.31 fold enrichment (6-mer frequency, TF over GST control)
ELF4
  binding signal: 1.09 fold enrichment (6-mer frequency, TF over GST control)
ETV1
  binding signal: 1.06 fold enrichment (6-mer frequency, TF over GST control)
ERF
  binding signal: 1.16 fold enrichment (6-mer frequency, TF over GST control)
ETV3L
  binding signal: 1.04 fold enrichment (6-mer frequency, TF over GST control)
ETS2
  binding signal: 1.12 fold enrichment (6-mer frequency, TF over GST control)
ETV3
  binding signal: 1.04 fold enrichment (6-mer frequency, TF over GST control)
ETV6
  binding signal: 1.04 fold enrichment (6-mer frequency, TF over GST control)

Source: article PMC7862700, “An all-to-all approach to the identification of sequence-specific readers for epigenetic DNA modifications on cytosine”
